Compound activity: PubChem, National Center for Advancing Translational Sciences (NCATS)
Pol iota inh: blocks human DNA polymerase iota activity; Q9UNA4; Pol iota fluorescent replication assay, 10 min; Potency, µM (titrated, usually from 115 µM), for inactives: at the top dose activity, negative = inhibition, most hits filed as inhibitors; hit rate 1% among 390,000; AID 588590
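Fluorescent replication assay read twice, at 0 min and 10 min after adding 50 nM (final) substrate. Enzyme (10 nM) and compounds were first incubated 15 min at room temperature; enzyme-free buffer wells were negative controls.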
POLH inh: blocks human DNA polymerase eta activity; Potency, µM (doses to about 114 µM), without a hit: at the highest dose activity change, negative = inhibition, most hits filed as inhibitors; recombinant Pol eta, fluorescent DNA replication assay; Q9Y253; hit rate 1.2% among 390,000; also: % is scaled to controls: 0 for no effect and ±100 for the full control effect
Target sequence (Q9Y253 whole entry, looked up): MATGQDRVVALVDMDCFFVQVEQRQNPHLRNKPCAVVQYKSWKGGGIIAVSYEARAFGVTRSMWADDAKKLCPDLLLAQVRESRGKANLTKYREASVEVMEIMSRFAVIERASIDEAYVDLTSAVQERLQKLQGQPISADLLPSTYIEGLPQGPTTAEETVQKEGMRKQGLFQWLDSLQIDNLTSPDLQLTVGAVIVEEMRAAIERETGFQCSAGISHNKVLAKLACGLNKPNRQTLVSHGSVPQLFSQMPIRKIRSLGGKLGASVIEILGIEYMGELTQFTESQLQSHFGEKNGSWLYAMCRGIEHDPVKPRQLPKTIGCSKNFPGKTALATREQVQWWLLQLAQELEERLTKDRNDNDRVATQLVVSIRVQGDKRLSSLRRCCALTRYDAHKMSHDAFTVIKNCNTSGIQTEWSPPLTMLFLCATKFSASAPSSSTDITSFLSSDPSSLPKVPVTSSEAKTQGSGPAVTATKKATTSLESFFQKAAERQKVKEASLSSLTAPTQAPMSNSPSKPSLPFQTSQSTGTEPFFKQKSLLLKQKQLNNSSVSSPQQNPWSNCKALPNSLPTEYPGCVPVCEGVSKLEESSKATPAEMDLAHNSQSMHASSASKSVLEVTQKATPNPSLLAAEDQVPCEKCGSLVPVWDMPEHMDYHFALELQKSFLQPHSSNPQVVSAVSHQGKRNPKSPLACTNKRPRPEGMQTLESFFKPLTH
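Pol eta (10 nM) was preincubated with compounds for 15 min at room temperature, after which fluorescent replication substrate (50 nM final) was added to start the reaction. Fluorescence was read kinetically at 0 and 10 min.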
TDP1 block: blocks human tyrosyl-DNA phosphodiesterase 1; Q9NUW8; recombinant TDP1, AlphaScreen DNA substrate cleavage; Potency, µM (highest dose often 130 µM), for inactives: at the top dose activity change, negative = inhibition, most hits filed as inhibitors; hit rate 0.28% among 350,000; also: % is scaled to controls: 0 for no effect and ±100 for the full control effect; nearly all actives have a fitted effect of over 40% in size
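AlphaScreen read-out: signal falls as enzyme removes the 3' tyrosine-FITC from a 5'-biotinylated DNA oligo (15 nM, 5 min, RT). Enzyme was E. coli-made recombinant Tdp1 at 1 nM, exposed to compound for 15 min beforehand; beads 10 ug/ml, 10 min.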
POLK inh: blocks human DNA polymerase kappa activity. Q9UBT6. purified Pol kappa, fluorescent DNA synthesis assay, 10 min. Potency, µM (top dose mostly 107 µM), for the others: at the top dose activity, negative = inhibition, usual class: inhibitors. hit rate 0.53% among 400,000; also: % is scaled to controls: 0 for no effect and ±100 for the full control effect
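First, compounds were pin-transferred onto 10 nM Pol kappa. After 15 min at room temperature, substrate was added to 50 nM final. Fluorescence was then measured kinetically at 0 and 10 min.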
FEN1 inh: inhibitors of human flap endonuclease 1; P39748; Recombinant FEN1 flap cleavage, fluorescence, 15 min; Potency, µM (titrated, usually from 114 µM), without a hit: top-dose activity change, negative = inhibition, most hits filed as inhibitors; hit rate 0.35% among 390,000; also: % is scaled to controls: 0 for no effect and ±100 for the full control effect; nearly all actives have a fitted effect of over 65% in size
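FEN1 at 10 nM preincubated with compounds 15 min at room temperature, then flap DNA substrate added at 50 nM final. Signal read at 0 and 15 min; concentration-response fitted with four-parameter Hill equation.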
Pol beta inh: inhibitors of human DNA polymerase beta; hit rate 1.3% among 340,000; Potency, µM (top dose mostly 114 µM), inactives show at the top dose activity change, negative = inhibition, most hits filed as inhibitors; Pol beta primer extension/strand displacement, fluorescence kinetic; also: % is scaled to controls: 0 for no effect and ±100 for the full control effect
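Preincubation: enzyme (10 nM) with compound, 15 min, RT. Reaction: substrate added to 50 nM final. Reads: 0 and 10 min. Analysis: normalized, Hill fit.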
* marks the source's active call; other numbers are inactive results; [ ] = dose if it differs, or a comment. Most compounds without a hit are left out; they make up all but 2.4% or so of the library. Calls follow the shape of the dose curve; as a rule, active = well fitted curve in the direction sought with a large enough effect; inconclusive = small, poorly fitted or top-dose-only effect, or another doubt; inactive = no such curve, though single readings can be large; an effect the other way counts as inactive or inconclusive. Potency is read from the fitted curve at half-maximal effect.

`c1ccc(-c2ccc(-c3nc(-c4ccccn4)no3)cc2)cc1` gave Pol iota inh 6%, POLH inh -19%, TDP1 block -4%, POLK inh 0%, FEN1 inh -1% and Pol beta inh 1%.
For C/C(=N\NC(=O)c1cc2ccccc2cc1O)c1cc2ccccc2o1 the results were Pol iota inh 22µM*, POLH inh 56µM*, TDP1 block 8%, POLK inh 79µM*, FEN1 inh -3% and Pol beta inh 7.1µM*.
Screening Cc1nn(CC(=O)NCc2cccc(F)c2)c(=O)c2cccn12 returned Pol iota inh inconclusive, POLH inh -15%, TDP1 block 1%, POLK inh 89µM*, FEN1 inh 1% and Pol beta inh 0%.
`COc1ccc(NC(=O)CSc2nc3n[nH]c(C)c3c(=N)n2-c2ccc(Cl)c(C)c2)cc1OC` gave Pol iota inh 35%, POLH inh 50µM*, TDP1 block -7%, POLK inh 7%, FEN1 inh -9% and Pol beta inh 3.5µM*.
For O=C(COC(=O)c1ccc(Br)o1)Nc1cccc(S(=O)(=O)N2CCOCC2)c1 the results were Pol iota inh 5%, POLH inh -22%, TDP1 block 1%, POLK inh 0% and FEN1 inh -21%.
N#Cc1c(-c2cccs2)nc(SCc2ccc(Cl)cc2)[nH]c1=O was read as Pol iota inh inconclusive, POLH inh 89µM*, TDP1 block -9%, POLK inh -5%, FEN1 inh -24% and Pol beta inh 56µM*.
O=C1/C(=C/c2cccnc2)CCC/C1=C\c1cccnc1 was read as Pol iota inh 45µM*, POLH inh 22µM*, TDP1 block 3%, POLK inh 4%, FEN1 inh 2% and Pol beta inh 0%.
`Oc1c(Cl)cc(Cl)cc1Sc1cc(Cl)cc(Cl)c1O` gave TDP1 block 3%, POLK inh inconclusive and Pol beta inh 22µM*.
For COC(=O)c1nc(NC(=O)C(C)(C)C)n[nH]1 the results were Pol iota inh 79µM*, POLH inh 2%, TDP1 block 1%, POLK inh -8%, FEN1 inh -16% and Pol beta inh 1%.
CCOC(=O)C1=C(C)Nc2ccccc2N/C1=N\S(=O)(=O)c1cc(C(=O)O)ccc1Cl was read as Pol iota inh inconclusive, POLH inh 35µM*, POLK inh -22% and FEN1 inh 11%.
`CC(=O)N/C(=C/c1ccccc1)c1sc2ccccc2[n+]1CCCCI` gave Pol iota inh inconclusive, POLK inh -33% and FEN1 inh inconclusive.
CCCOc1ccc(OC(=O)c2c(-c3ccccc3Cl)noc2C)cc1 was read as Pol iota inh inconclusive, POLH inh 1%, TDP1 block -5%, POLK inh -18%[60.1 µM], FEN1 inh -18% and Pol beta inh 7%.
For CC(C)NC(=O)N1CCC2(CC1)CCN(C(=O)c1cc(C(F)(F)F)cc(C(F)(F)F)c1)CC2 the results were POLK inh -9%[60.1 µM].
`CN(C)c1ccc(/C=C/c2ccnc3ccccc23)cc1` gave Pol iota inh 26%, POLK inh -8% and FEN1 inh -23%.
Cc1c(Cl)cnc(NC(=O)COC(=O)C2CC2)c1Cl was read as Pol iota inh -14%, POLH inh inconclusive, TDP1 block -3%, POLK inh -24% and FEN1 inh 10%.
Screening COC(=O)N/N=C/C1=C[N+](=O)c2ccccc2[N+]1=O returned TDP1 block -14%[56.1 µM] and POLK inh -8%[60.1 µM].
Screening C=C(Cl)COc1ccc2c(CCC)cc(=O)oc2c1 returned Pol iota inh 17%, POLH inh -22%, TDP1 block 89µM*, POLK inh -8%, FEN1 inh 0% and Pol beta inh 16%.
`Cc1c(C(=O)O)sc2nc(/C=C/c3cccc(F)c3)[nH]c(=O)c12` gave Pol iota inh -5%, POLH inh 79µM*, POLK inh 9%, FEN1 inh inconclusive and Pol beta inh 45µM*.
CC(C)c1cccc(NC(=O)COC(=O)c2ccccc2OCc2cccc(Br)c2)c1 was read as Pol iota inh -5%, POLK inh -10% and FEN1 inh -21%.
`CC1CCC/C(=N\Nc2ccc(Cl)c(C(=O)O)c2)C1` (configuration not stated) gave Pol iota inh inconclusive, POLH inh 8.9µM*, TDP1 block inconclusive, POLK inh inconclusive, FEN1 inh -21% and Pol beta inh 32µM*.
For C#CCNC(=O)C1=C[C@@H](c2ccc3c(c2)OCO3)C[C@@H](OCCCCO)O1 the results were Pol iota inh 50µM*, POLH inh inconclusive, POLK inh -39% and FEN1 inh 8%.
For CCOC(=O)C1CCCN(S(=O)(=O)c2cc3c(cc2C)NC(=O)CO3)C1 (configuration not stated) the results were Pol iota inh 2%, POLH inh -6%, TDP1 block -4%, POLK inh -3%, FEN1 inh 3% and Pol beta inh 13%.
`CCn1c(SC(C)C(=O)Nc2ccc(C)cc2)nnc1-c1ccccc1` (configuration not stated) gave Pol iota inh -4%, POLK inh 10% and FEN1 inh 0%.
O=C(CNC1=NCCS1)c1c[nH]c2ccccc12 was read as Pol iota inh -19%, POLK inh -9% and FEN1 inh -10%.
CN(C)c1ccc(C(=S)Nc2ccccc2)cc1 was read as Pol iota inh 0%, POLH inh -14%, TDP1 block 6%, POLK inh 0%, FEN1 inh 15% and Pol beta inh -25%.
Cc1ccc(OC(C)C(=O)N2CCN(CCc3ccccn3)CC2)cc1C (configuration not stated) was read as Pol iota inh 12%, POLH inh -12%, TDP1 block -5%, POLK inh 5%, FEN1 inh -4% and Pol beta inh 24%.
Screening COc1ccc(C2/C=C\[C@H](O[Si](C)(C)C(C)(C)C)[C@H](C(C)C)CC(=O)N2Cc2ccccc2)cc1 (some centres not stated) returned TDP1 block 5% and POLK inh -19%[60.1 µM].
COc1cc(-c2nc3ccccn3c2/N=C/c2cc(OC)c(O)cc2Cl)ccc1O was read as Pol iota inh inconclusive, POLH inh inconclusive, TDP1 block -5%, POLK inh inconclusive, FEN1 inh inconclusive and Pol beta inh 25µM*.
